{
  "source": "ChEMBL document CHEMBL3988442",
  "about": "“University of Dundee, Small-Polar-MMV Screening Library” (2021)",
  "note": "About 13,000 (27%) of roughly 48,000 compounds showed an effect of 50% or more. Some of the results follow.",
  "data": [
    {"tested_on": "Wolbachia pipientis", "test": "Anti-Wolbachia Cell-Based Screen", "type": "functional", "set-up": "scale not given: in the data most compounds retested in dose-response had high values", "settings": "5 µM", "units": {"Percent Effect": "%"}, "values": [
      {"smiles": "Cc1cc(C)c(CNC(=O)N(C)CC2CCCCO2)c(=O)[nH]1", "note": "(stereo not drawn)", "Percent Effect": -5.607},
      {"smiles": "Cn1cc(C2CC3(CCN(C(=O)c4ccsc4)CC3)NC2=O)cn1", "note": "(stereo not drawn)", "Percent Effect": -8.602},
      {"smiles": "FC(F)(F)c1ccnc(N2CCCCCC2)c1", "Percent Effect": 6.382},
      {"smiles": "CC(C)(NCc1cccc(C#N)c1)c1ccc2c(c1)OCO2", "Percent Effect": 0.8425},
      {"smiles": "Cc1cccc(C)c1NC(=O)c1cc(S(N)(=O)=O)c(C)o1", "Percent Effect": 102.4},
      {"smiles": "CNC(=O)C(NC(=O)c1c(C)noc1C)c1ccc(F)c(F)c1", "note": "(stereo not drawn)", "Percent Effect": 1.933},
      {"smiles": "N#Cc1cccc(CS(=O)(=O)NC(Cc2ccccc2)C(N)=O)c1", "note": "(stereo not drawn)", "Percent Effect": -5.324},
      {"smiles": "Cc1cc(C)n(CC(=O)N2C[C@@H]3CC[C@H](C2)N(CC2CCC2)C3)c(=O)n1", "Percent Effect": 9.507},
      {"smiles": "Cn1cc(CN2CC[C@H]3O[C@H](C(=O)NCc4ccco4)CC[C@H]32)cn1.O=C(O)C(F)(F)F", "Percent Effect": -21.14},
      {"smiles": "COc1cc(OC)cc(C(=O)NCC(c2cccn2C)N2CCCC2)c1", "note": "(stereo not drawn)", "Percent Effect": 93.86},
      {"smiles": "Cc1ccc(C)c2c(O)cc(CNCc3ccc(S(N)(=O)=O)cc3)nc12", "Percent Effect": -3.225},
      {"smiles": "Cc1noc(C(C)N2CCN(c3ncnc4ccccc34)CC2)n1", "note": "(stereo not drawn)", "Percent Effect": -16.31},
      {"smiles": "NC(=O)C1CN(C(=O)Nc2ccccc2OCC(F)(F)F)CCO1", "note": "(stereo not drawn)", "Percent Effect": 120.3},
      {"smiles": "Cc1nnc(N2C[C@@H](OCCCn3cccn3)[C@H]3OCCC[C@H]32)s1.O=C(O)C(F)(F)F.O=C(O)C(F)(F)F", "Percent Effect": 12.15},
      {"smiles": "COc1ccccc1CC1CCN(C(=O)CCN2CCOC2=O)CC1", "Percent Effect": -13.03},
      {"smiles": "CCC(NC(=O)c1cc(CC(C)C)nn1C)c1ccnn1C", "note": "(stereo not drawn)", "Percent Effect": 9.016},
      {"smiles": "Cc1cc(CSCc2ccccn2)on1", "Percent Effect": -5.175},
      {"smiles": "Cc1cc(CN(C)CC2CCCCC2)no1", "Percent Effect": -1.2},
      {"smiles": "Cc1cc(Cl)c(C)c(S(=O)(=O)N2CCN(Cc3ccncc3)CC2)c1Cl", "Percent Effect": 94.36},
      {"smiles": "Brc1cnc(NCCCOC2CCOCC2)nc1", "Percent Effect": -7.222},
      {"smiles": "CN(C)c1cncc(C2CCCN(c3cnccn3)C2)n1", "note": "(stereo not drawn)", "Percent Effect": 69.21},
      {"smiles": "Cc1nccn1C1CCCN(C(=O)c2ccc(N(C)C)nn2)C1", "note": "(stereo not drawn)", "Percent Effect": 121.5},
      {"smiles": "CCOCCCNC(=O)CN(c1cc(C)cc(C)c1)S(C)(=O)=O", "Percent Effect": 107.2},
      {"smiles": "COc1nc(C)c(C(=O)N2CCc3[nH]nc(Cc4ccccc4)c3C2)s1", "Percent Effect": 2.938},
      {"smiles": "CC1(C)O[C@@](C)([C@H]2CC3(CCN(c4cnccn4)CC3)CO2)CC[C@@H]1O", "Percent Effect": 106.3},
      {"smiles": "COc1ccccc1CN1CCCCC1c1n[nH]cc1-c1cc(C)no1.Cl", "note": "(stereo not drawn)", "Percent Effect": 107.2},
      {"smiles": "Cc1cc(Br)c(O)c(C(=O)N2CCC(CN3CCCCCC3)CC2)c1", "Percent Effect": 20},
      {"smiles": "Cc1ccccc1C(=O)N1C[C@@H]2COC[C@]2(COCc2cccnc2)C1.O=C(O)C(F)(F)F", "Percent Effect": -1.339},
      {"smiles": "COC(=O)N1CCc2ccccc2C1C(=O)NCc1nc(C)no1", "note": "(stereo not drawn)", "Percent Effect": 2.573},
      {"smiles": "CN(Cc1ccc(Cl)s1)C(=O)NCCC(=O)N1CCCCCC1", "Percent Effect": -2.265},
      {"smiles": "Cl.Cl.c1csc(CN2CCc3c(CNc4nncs4)cncc3C2)c1", "Percent Effect": 13.01},
      {"smiles": "Cc1nc(O)c2nnn(C[C@H]3CCCN3C(=O)CCC3CCCC3)c2n1", "Percent Effect": 2.096},
      {"smiles": "Cn1cc(C2CCCN2C(=O)c2cnc(-c3ccccn3)s2)cn1", "note": "(stereo not drawn)", "Percent Effect": 99.88},
      {"smiles": "OC1(CN2CCCC2)COCCN(c2nnc(-c3ccccc3)s2)C1", "note": "(stereo not drawn)", "Percent Effect": -13.1},
      {"smiles": "Cc1cc(C(=O)N2C[C@@H]3COC[C@]3(COCc3cccnc3)C2)no1", "Percent Effect": -1.047},
      {"smiles": "CCOCc1nn(C)c2c1CN(C(=O)c1ccno1)CC2", "Percent Effect": -1.809},
      {"smiles": "COC[C@@H]1CC[C@H]2[C@H](CCN2S(=O)(=O)c2ccc(OC)cc2)O1", "Percent Effect": -8.82},
      {"smiles": "CCc1ccccc1CN1CCN(Cc2ncc[nH]2)[C@H]2CS(=O)(=O)C[C@H]21", "Percent Effect": 21.76},
      {"smiles": "NC(=O)C1CCN(CC(=O)NCCn2cc(Cl)cn2)CC1", "Percent Effect": -2.539},
      {"smiles": "O=C1Nc2ccccc2CNC12CCN(CC1CCCC1)CC2", "Percent Effect": 118.7},
      {"smiles": "CN1CCCCC1CCC(=O)NCCSc1cnn[nH]1", "note": "(stereo not drawn)", "Percent Effect": -30.14},
      {"smiles": "Cc1noc(C)c1CCC(=O)N(C)C(C)c1cccs1", "note": "(stereo not drawn)", "Percent Effect": -6.492},
      {"smiles": "Cc1cccc(CN2CC3(CCN(C(=O)N(C)C)CC3)OCC2=O)n1.O=C(O)C(F)(F)F", "Percent Effect": 105.7},
      {"smiles": "CN(Cc1ccc(Cl)c(F)c1)C(=O)c1ccncc1F", "Percent Effect": 5.158},
      {"smiles": "Cc1cnn(CC(C)NCc2csc(-c3cnn(C)c3)n2)c1", "note": "(stereo not drawn)", "Percent Effect": 15.88},
      {"smiles": "Cc1cc(N2CCC(Cc3cccnc3)C2)ncn1", "note": "(stereo not drawn)", "Percent Effect": 84.65},
      {"smiles": "Cc1ccc(C(O)CNC(=O)c2cccnc2O)cc1", "note": "(stereo not drawn)", "Percent Effect": -65.97},
      {"smiles": "CCOC(=O)c1sc2ccsc2c1CN.Cl", "Percent Effect": -6.159},
      {"smiles": "Cc1nn(C)c(N(C)C)c1CNC(C)c1cccnc1", "note": "(stereo not drawn)", "Percent Effect": 9.889},
      {"smiles": "CCN(CC(=O)NC)S(=O)(=O)N1CCCCC1", "Percent Effect": 6.131},
      {"smiles": "CCSCCNC(=O)C(c1cccc(C)c1)N(C)C", "note": "(stereo not drawn)", "Percent Effect": -29.39},
      {"smiles": "CCn1cnnc1Cn1cccc(C(F)(F)F)c1=O", "Percent Effect": -0.03218},
      {"smiles": "CN(Cc1cnn(C)c1)S(=O)(=O)N1CCCCC1", "Percent Effect": -3.727},
      {"smiles": "O=C(O)C(F)(F)F.O=C(c1ccc(F)cc1)N1C[C@@H]2CCN(c3cccnc3)C[C@@H]2C1", "Percent Effect": 11.69},
      {"smiles": "CCOCC1c2c(ncn2C)CCN1C(=O)c1cnc(C)cn1.O=C(O)C(F)(F)F", "note": "(stereo not drawn)", "Percent Effect": 107},
      {"smiles": "CCC(=O)Nc1cccc(OCC(=O)N2C[C@H]3CC[C@H]2C3)c1", "Percent Effect": 93.75},
      {"smiles": "O=C(O)C(c1ccc2c(c1)OCCO2)N1CCSCC1", "note": "(stereo not drawn)", "Percent Effect": 3.219},
      {"smiles": "Cn1cc(CN2CCn3c(CNC(=O)c4cccn4C)cnc3C2)cn1.O=C(O)C(F)(F)F", "Percent Effect": -0.1323},
      {"smiles": "CSc1ccc(C(=O)C2CCCN(C(=O)CCn3cnnn3)C2)cc1", "note": "(stereo not drawn)", "Percent Effect": 95.72},
      {"smiles": "NCCC(=O)N1CCC2(CC1)CN(C(=O)c1ccc(Cl)cc1)CCO2", "Percent Effect": 94.29},
      {"smiles": "CN(C)S(=O)(=O)N1C[C@H]2CCC[C@@]2(COCC2CC2)C1", "Percent Effect": -7.001},
      {"smiles": "Cc1ncsc1CCN1CCN(C(=O)c2ccc(=O)[nH]c2)CC1", "Percent Effect": 12.93},
      {"smiles": "CN(C(=O)CC1=CCCCC1)C1CCCN(CCc2ccccc2)C1", "note": "(stereo not drawn)", "Percent Effect": 7.677}
    ]}
  ]
}
